Screening data: PubChem BioAssay, National Center for Advancing Translational Sciences (NCATS)
In the library only some 19% were active in any assay of this set; here they are far more common.
ELG1 DNA repair – blocks ELG1-dependent DNA repair in HEK293T cells. HEK293T ELG1-luciferase reporter, luminescence, 16 h; DNA damage induced by 5-fluorouridine. Potency, µM (doses to about 46.1 µM), most hits filed as inhibitors. 2.3% of 330,000 active. AID 504467; note: nearly all actives have a fitted effect of over 55% in size
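DMSO vehicle served as the neutral condition. Each well held 2,000 cells given 5-fluorouridine plus compound; after 16 hr at 37 °C/5% CO2, ONE-Glo was added and luciferase measured 30 min later.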
IL-1B inflam inh – inflammasome signaling inhibition, IL-1 beta readout. THP-1 LPS/ATP IL-1B secretion, AlphaLISA, 16 h; stronger effect = lower value. activity change, % at 57.5 µM. 4.7% of 360,000 active; in the data active = activity change below about -50%; inconclusive = mostly about -30% to -49%
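THP-1 cells pretreated 1 hr with compounds (up to 57.5 uM final), then stimulated with LPS (250 ng/mL final) plus ATP (1.25 mM final); secreted IL-1B measured by AlphaLISA after 16 hr, decreased signal indicating inhibition.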
DT40 TDP1 no CPT – qHTS for Inhibitors of human tyrosyl-DNA phosphodiesterase 1 (TDP1): qHTS in cells in absence of CPT | DT40 Tdp1-/- hTDP1 cells, no CPT, ATP luminescence, 48 h | Potency, µM (titrated, usually from 46.2 µM), most hits filed as inhibitors | 15% of 420,000 active; note: nearly all actives have a fitted effect of over 55% in size
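A cellular qHTS used chicken DT40 cells lacking endogenous Tdp1 but carrying stably transfected human TDP1. Compounds were applied without camptothecin, and cell growth kinetics were judged by ATP-dependent luminescence after ≥48 hr.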
HT1080 IDH1KD tx – kills HT-1080 cells with IDH1 knockdown; HT-1080 IDH1 knockdown viability, ATP luminescence, 48 h; Potency, µM (top dose mostly 46.1 µM), hits mostly cytotoxic; 2% of 360,000 active; AID 686971
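CellTiter-Glo luminescence after 48 h compound exposure at 37 degrees C of IDH1-knockdown HT-1080 cells in 5% FBS RPMI. %Activity scaled between DMSO wells and cell-free media wells, with curves fitted and assigned curve classes.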
HT1080-NT tox – kills 2HG-producing HT-1080-NT fibrosarcoma cells. Potency, µM (doses to about 46.1 µM), usual class: cytotoxic. HT-1080-NT fibrosarcoma viability, CellTiter-Glo ATP luminescence, 48 h. 1.6% of 360,000 active. AID 686970;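 note: NT is the 2HG producing partner of a matched IDH1 knockdown line; nearly all actives have a fitted effect of over 55% in size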
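Compounds were tested in concentration-response format on HT-1080-NT cells for 48 hours at 37 degrees C. Cell viability came from CellTiter-Glo luminescence; curves were classified by r2, response magnitude and activity.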
DT40 TDP1 CPT – DT40-hTDP1 cell growth loss with CPT; chicken DT40 Tdp1-/-;hTDP1 cells + 20 nM CPT, ATP luminescence, 48 h; Potency, µM (doses to about 46.2 µM), most hits filed as inhibitors; 12% of 420,000 active; AID 686979; note: nearly all actives have a fitted effect of over 55% in size
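Cell growth measured by CellTiter-Glo luminescence after a minimum 48 h, 37 C compound exposure with 20 nM CPT in Tdp1-knockout DT40 cells stably expressing hTDP1, seeded 400/well; qHTS titration format.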
A number is an active result; . = inactive; ? = inconclusive; / = no result shown; ! = not active in a repeat; [ ] = remark or other dose. Unless noted, calls come from the whole dose curve; as a rule, active = well fitted curve in the direction sought with a large enough effect; inconclusive = small, poorly fitted or top-dose-only effect, or another doubt; inactive = no such curve, though single readings can be large; an effect the other way counts as inactive or inconclusive.

SMILES	ELG1 DNA repair	IL-1B inflam inh	DT40 TDP1 no CPT	HT1080 IDH1KD tx	HT1080-NT tox	DT40 TDP1 CPT
O=C(Nc1ccccc1)[C@@H]1CC=C[C@@H]2CCN(Cc3ccccc3)C(=O)[C@@H]21	/	.	22µM!	.	.	?
CCc1nc2ccc(C(=O)N3CCN(C(C)=O)CC3)cn2c1N(C=O)Cc1ccc(OC)cc1	/	.	.	?	.	.
Cc1cccc(NC(=O)CSc2nc(C)nc3c2c(=O)n(C)c(=O)n3C)c1	.	.	.	.	.	?
Cc1c(C(=O)O)sc2nc(-c3cccs3)cc(C(F)(F)F)c12	.	.	?	.	.	.
CCNC(=S)N(CCc1c(C)[nH]c2ccccc12)Cc1cc(OC)c(OC)c(OC)c1	.	.	10.3µM	.	.	16.4µM
Cc1cc(C)cc(NC(=O)C(Sc2ncnc3ccccc23)c2ccccc2)c1 (stereo not drawn)	.	-58	?	.	.	?
CCOc1ccc2[nH]cc(S(=O)(=O)c3ccc(Cl)cc3)c(=O)c2c1	?	.	9.2µM	.	.	9.2µM
Cn1c(CN2CCCCC2)nc2cc(NC(=O)c3cccs3)ccc21	.	.	.	.	.	?
Nc1nc(-c2ccccc2)c(N=Nc2cccc3ccccc23)s1	.	.	16.4µM	20.6µM	?	23.1µM
COc1cc(S(=O)(=O)N2CCN(C(=O)c3cccs3)CC2)ccc1NC(C)=O	/	.	.	.	.	.
CCOc1ccc2nc(S(=O)(=O)NC(=O)C3(C)CCN3C(=O)c3cc(C)n(C)n3)sc2c1 (stereo not drawn)	/	.	.	.	.	.
COc1ccc(N2CCN(C(=O)CCn3c(=O)c4cccn4c4cccnc43)CC2)cc1	/	/	.	/	/	.
COCC1COS(=O)(=O)NC1(C)C (stereo not drawn)	?	.	.	.	.	.
O=C(CCc1ccccc1)Nc1ccc(Cl)cn1	?	.	3.26µM	2.91µM	5.8µM	5.8µM
CCOC(=O)c1cccc(NC(=O)c2ccc3nc(Cc4ccccc4)oc3c2)c1	/	/	16µM	/	/	23µM
COc1ccccc1NNC(=O)c1cc(C(C)(C)C)nn1Cc1ccccc1	.	-56	23µM	.	.	.
COCCCN1C(=O)N(c2ccc(F)cc2)C(=O)C1CC(=O)Nc1ccc(OC)cc1 (stereo not drawn)	.	.	.	.	.	.
Cn1c(SCC(=O)NCc2ccccc2)ncc(C(=O)Nc2ccccc2)c1=O	.	.	?	.	.	11.6µM
Nc1c(-c2nc(-c3cccs3)no2)nnn1-c1ccc(Cl)cc1	/	/	.	/	/	.
O=C(Nc1ccc(F)c(Cl)c1)C1CC2CCC1C2 (stereo not drawn)	/	.	?	.	.	.
[O-][n+]1c2ccccc2cc2ccccc21	.	.	9.2µM	.	.	?
O=C(NN1CCOCC1)c1ccc(F)cc1	.	.	.	.	.	.
CN(C)c1nc(NCc2ccccc2)nc(N/N=C/c2ccc(Br)cc2)n1	.	.	.	.	.	.
COc1cc(OC)c2c(-c3cccc(-c4sccc4C(C)=O)c3)cc(=O)oc2c1	?	.	4.1µM	3.7µM	4.1µM	3.7µM
O=C(O)c1ccccc1Nc1ccc([N+](=O)[O-])cc1	?	.	2.9µM	?	?	.
SMILES	ELG1 DNA repair	IL-1B inflam inh	DT40 TDP1 no CPT	HT1080 IDH1KD tx	HT1080-NT tox	DT40 TDP1 CPT
Cc1ccc(CCN2CC(C(=O)NC(C)C)CC2=O)cc1 (stereo not drawn)	.	.	.	.	.	.
O=C(Nc1ccc(N2CCN(c3ccc(C(F)(F)F)cn3)CC2)nc1)c1cccs1	.	.	.	.	.	.
COCCNCc1ccc(Cl)cc1Cl	?	.	.	.	.	.
CCOC(=O)Cc1csc(NC(=O)c2ccc(C)o2)n1	.	.	.	.	.	.
CCn1c(C(=O)N2CCCC(C(=O)N3CCN(c4cc(C)ccc4C)CC3)C2)cc2sccc21 (stereo not drawn)	/	/	13µM	/	/	?
Cc1cccc(N2CCN(C(C(=O)NCc3ccccc3)c3ccc(F)cc3)CC2)c1C (stereo not drawn)	/	.	20.6µM	?	?	23.1µM
COc1ccc(C(=O)Nc2ccc(OC)c(OC)c2)cc1	?	.	.	.	.[9.24 µM]	.
Cc1cccc(C)c1NC(=O)C1(C)CSCC(=O)N1CCc1ccccc1 (stereo not drawn)	/	.	.	.	.	?
Cc1cc(C(=O)CSc2n[nH]c(N)n2)c(C)n1-c1ccc(F)cc1	?	.	?	.	?	21µM
COc1cccc(Nc2nc(C(N)Cc3ccccc3)cs2)n1 (stereo not drawn)	/	?	16µM	12µM	29µM	13µM
COc1ccccc1Nc1c2c(nc3ccc(NC(=O)c4cccc(OC)c4OC)cc13)CCCC2	/	/	13µM	/	/	5.8µM
COc1cc(OC)cc(-c2cc3ccc(OC)cc3cn2)c1	?	.	13µM	?	?	16.4µM
CCCNC(=O)c1ccc2c(c1)nc(C)n2-c1cccc(C)c1	.	.	?	.	.	16µM!
O=C(CC[C@H]1O[C@@H](n2ccc(=O)[nH]c2=O)[C@H](O)[C@@H]1O)N[C@@H](Cc1ccccc1)C(=O)NCC1CCCO1 (stereo partly drawn)	/	.	.	.	?	.
C=CCN(c1ccccc1OC)S(=O)(=O)c1cccc(C(=O)OCC(=O)N2CCOCC2)c1	.	.	?	.	.	.
Cc1ccc(-c2nc(C(=O)NCCCN(C)C)cc3c2[nH]c2ccccc23)cc1	.	.	23µM	?	?	?
O=C(CSc1ncn[nH]1)N/N=C/c1ccc(C(F)(F)F)cc1	.	.	.	.	.	.
Cc1ccccc1Nc1c(-c2ccsc2)nc2c(C)cccn12	/	/	21µM	/	/	16µM
Cc1ccc(-n2nnnc2-c2cnoc2-c2cccc(F)c2)cc1	.	.	?	.	.	26µM
CN(C)c1ccc(/C=N\NC(=O)c2cccc3cc[nH]c23)cc1	?	.	6.5µM	.	.	?
CCCc1n[nH]c(=S)n1Cc1ccco1	.	.	.	.	.	.
OC1CCC2Cc3ccccc3N=C12 (stereo not drawn)	/	/	.	/	/	.
CC1=NNC(=O)c2ccccc2O1	.	.	.	.	.	.
O=C1/C(=C/c2cccnc2)CCC/C1=C\c1cccnc1	4.1µM	-107	2.1µM	?	?	2.1µM
CC(C)CNC(=O)c1cccc2c(-c3cccc(C(N)=O)c3)coc12	/	.	?	.	.	23µM
SMILES	ELG1 DNA repair	IL-1B inflam inh	DT40 TDP1 no CPT	HT1080 IDH1KD tx	HT1080-NT tox	DT40 TDP1 CPT
Cc1ccc(CNC(=O)c2[nH]c(C(F)(F)F)nc2-c2ccccc2)cc1	/	.	21µM	.	?	?
COc1cc(-c2nnc(SCC(=O)Nc3ccc(F)c(Cl)c3)o2)cc(OC)c1OC	/	/	.	/	/	.
Cc1onc(-c2c(Cl)cccc2Cl)c1C(=O)N1CCCc2ccccc21	?	.	20.6µM	.	.	20.6µM
CC[C@@H](NCCCn1ccc(NC(=O)OCc2ccccc2)nc1=O)c1ccccc1	/	.	16µM	.	.	?
CCN(CC)S(=O)(=O)c1ccc(C(=O)NNC(=O)c2csc(N3CCOCC3)n2)cc1	.	.	.	.	.	.
CC(=O)c1ccc(NC(=O)Nc2ccc3c(c2)N(C)C(=O)CS3)cc1	18µM	.	?	?	?	?
